Measured values reported in PubChem BioAssay AID485364 (National Center for Advancing Translational Sciences (NCATS), 2010).
Screen size: about 360,000 compounds; about 11,000 (3.1%) were called active. Entries that show only a call come without a potency. Inconclusive results (about 4%) are left out. The call rests on the fitted dose curve; in most records, active means well fitted inhibition curve with a large enough effect; inconclusive means small, poorly fitted or top-dose-only effect; inactive means no such curve, though single readings can be large or run the other way. Only a selection was taken, and actives are over-represented in it overall.

The compounds below were run against Schistosoma mansoni thioredoxin glutathione reductase (TGR) (UniProt Q962Y6) (assay: qHTS Assay for the Inhibitors of Schistosoma Mansoni Peroxiredoxins). Conditions: purified TGR, DTNB reduction, TNB absorbance 405 nm; series mostly up to 114 µM.
How it was run: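 TGR 20 nM + NADPH 100 uM (dispensed conc.), cpd preinc 15 min RT; start with NADPH (500 uM addition) then DTNB (15 mM addition). Kinetic TNB absorbance, 405 nm filter. Four-parameter Hill fit across titration.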
Further: nearly all actives have a fitted effect of over 60% in size.
Potency means the concentration at half of the fitted maximal effect.

SMILES | Potency
COc1ccccc1CNC(=O)C(=O)NCC(c1ccco1)S(=O)(=O)c1ccc(F)cc1 (stereo not drawn) | 10 µM (active)
Cc1ccccc1-n1nc(C)c2c1N=C1C(Cl)=CC(Cl)=CN1C2c1ccc(C(=O)O)cc1 (stereo not drawn) | 35.5 µM (active)
COC(=O)C1=C(c2ccccc2)c2ccccc2S(=O)(=O)N1CC(=O)Nc1ccccc1C(F)(F)F | inactive
Cc1ccc(NC(=O)C2CCN(S(=O)(=O)c3cc(-c4noc(C)n4)ccc3C)CC2)c(C)c1 | inactive
Cc1ccc(C(=O)CC2(O)C(=O)N(CCc3ccccc3)c3ccc(Br)cc32)cc1 (stereo not drawn) | inactive
COc1ccccc1-c1nnc(SCC(N)=O)o1 | inactive
COc1cccc(CNCc2c(C(=O)O)n(Cc3ccc(C)cc3)c3cc(C)ccc23)c1OC | inactive
O=C(/C=C/c1ccc([N+](=O)[O-])o1)NNC(=O)c1ccc(F)cc1 | 11.2 µM (active)
Oc1c(CN2CCCC2)cc(COCc2ccccc2)c2cccnc12 | 22.4 µM (active)
COC(=O)c1ccccc1NC(=S)NC(=O)c1ccccc1F | 22.4 µM (active)
COc1ccccc1N1CCN(CCCNC(=O)c2cnn(-c3ccccc3Cl)c2C2CCN(C(=O)OC(C)(C)C)CC2)CC1 | inactive
Cc1ccc(CN2CCC(CNC(=O)c3cnn(-c4ccc(C)cc4)c3C3CCN(C(=O)OC(C)(C)C)CC3)CC2)cc1 | inactive
CCOc1ccc(NC(=O)CC2C(=O)N(c3cccc(OC)c3)C(=O)N2C2CCCCC2)cc1 (stereo not drawn) | inactive
O=S(=O)(c1ccccc1)c1nc(-c2ccc(Cl)cc2Cl)oc1N1CCCCC1 | inactive
CC(C)S(=O)(=O)c1oc(-c2ccc(F)cc2)nc1S(=O)(=O)c1ccc(F)cc1 | 2.24 µM (active)
COc1ccccc1NC(=O)Cn1cnc2ccc(S(=O)(=O)N3CCC(C)CC3)cc2c1=O | inactive
O=S(=O)(c1ccccc1)c1nc(Cc2ccccc2)oc1N1CCOCC1 | 2 µM (active)
COc1ccc(NC(=O)C2CCCN(S(=O)(=O)c3cccc4nonc34)C2)cc1Cl (stereo not drawn) | inactive
O=C(CSCc1ccccc1)Nc1ccccc1 | inactive
CCOc1ccc(NC(=O)CCC(=O)N2CC(C)Oc3ccc(C)cc32)cc1 (stereo not drawn) | inactive
Cc1ccc(C(=O)Nc2ccc(OCc3cc(=O)n4c(C)csc4n3)cc2)cc1 | inactive
COc1cc(/C=N/NC(=S)Nc2cccnc2)cc(OC)c1O | inactive
CC(C)c1cc(CN2CCOCC2)cc(C(C)C)c1O | 3.98 µM (active)
CCC(Sc1nc2n[nH]c(C)c2c(=N)n1-c1ccccc1Cl)C(=O)N(CC)CC (stereo not drawn) | inactive
O=C(COC(=O)CCC(=O)c1cccs1)NCc1ccco1 | 25.1 µM (active)

SMILES | Potency
Cn1c(-c2ccc(F)cc2)cnc1SCC(=O)NCc1ccco1 | 31.6 µM (active)
CC1=C(C(=O)Nc2ccc(Cl)cc2)C(c2ccco2)NC(=O)N1 (stereo not drawn) | inactive
O=C(c1cc(-c2ccco2)nc2ccccc12)N(Cc1nnc(-c2ccc(Cl)cc2)o1)C1CC1 | 8.91 µM (active)
Cc1nc2ccccc2c(=O)n1-c1ccc(Cl)cc1Cl | inactive
Cc1cc(Cl)ccc1N1C(=O)CC(SCCC(=O)O)C1=O (stereo not drawn) | 39.8 µM (active)
COc1ccc(C)cc1NC(=S)N1CCOCC1 | 17.8 µM (active)
CCCCOc1ccc(C(=O)N2CC(=O)Nc3ccc(Br)cc3C2c2ccc(F)cc2)cc1 (stereo not drawn) | inactive
C=Cc1ccc(Cn2c(C(=O)OC)cc3sc(C)cc32)cc1 | inactive
COc1ccccc1N1CCN(C(CNC(=O)C(=O)NCc2ccc(C)cc2)c2cccnc2)CC1 (stereo not drawn) | inactive
CN1CCN(S(=O)(=O)c2ccc(N3CCN(c4ccccc4O)CC3)c([N+](=O)[O-])c2)CC1 | inactive
Clc1ccccc1CSc1nncn2c1cc1occc12 | inactive
COc1ccccc1OCCNC(=O)c1cc([N+](=O)[O-])cc([N+](=O)[O-])c1 | inactive
CCCCSc1ncnc2c1sc1nc(N3CCOCC3)c3c(c12)CCCC3 | inactive
O=C(Nc1ccccc1N1CCOCC1)c1csc2c1CCCC2 | inactive
Cc1nn(-c2ccccc2)c(Cl)c1/C=C/C(=O)c1ccc(O)cc1 | inactive
COc1cc(/C=N/O)cc(Br)c1OS(=O)(=O)c1ccc(C)cc1 | inactive
CCOc1ccc(CNC(=O)C2CCC(=O)N2C2CCCC2)cc1OC (stereo not drawn) | inactive
O=C(CCCn1c(=O)c2cccn2c2cccnc21)NCc1ccc(F)cc1 | inactive
O=C(NCCc1ccccc1)c1ccc2c(c1)N(Cc1ccc(F)cc1)C(=O)c1ccccc1S2(=O)=O | inactive
Cc1ccc(C)c(OCC(=O)Nc2sc3c(c2C#N)CCCC3)c1C | inactive
O=C(c1ccc(Cl)s1)N(Cc1nnc(-c2ccccc2Cl)o1)C1CC1 | inactive
CCOc1ccc(NC(=O)Cn2c(C)ccc(C#N)c2=O)cc1 | inactive
Cn1c(=O)c([N+](=O)[O-])c(Oc2ccccc2)c2ccccc21 | 2.82 µM (active)
CC(=O)Nc1ccc2nc(SCCOc3cc(C)cc(C)c3)sc2c1 | inactive
O=C(O)CCC(=O)N(Cc1ccco1)c1nc(-c2ccccc2)cs1 | 44.7 µM (active)

SMILES | Potency
CC(C)N(Cc1nnc(-c2ccccc2Br)o1)C(=O)c1cc(Cl)nc2ccccc12 | inactive
COc1ccc(CN(C)C(=O)c2cc(-c3ccc(C)cc3C)nc3ccccc23)c(OC)c1OC | inactive
O=C(CNS(=O)(=O)c1cccs1)N1CCN(c2ccccc2Cl)CC1 | inactive
CNC(=O)C1CCN(S(=O)(=O)c2c(C)noc2/C=C/c2cccc(C)c2)CC1 | inactive
COc1ccc(OCC(=O)OCCN(C)C)cc1 | inactive
CCOc1cc(/C=C(\C#N)C(=O)Nc2ccccc2C)ccc1OCc1cc(=O)n2nc(CC)sc2n1 | inactive
CCCc1cc(-c2nc(-c3ccc(C)cc3)cs2)ccn1 | inactive
COc1cc2[nH]c(=O)n(Cc3ccc(C(=O)NCc4ccc(C)cc4)cc3)c(=O)c2cc1OC | inactive
Cc1cc(OC(C)C(=O)Nc2sc3c(c2C(N)=O)CCCC3)ccc1Cl (stereo not drawn) | inactive
CCOC(=O)/C=C/C(=O)OCC(=O)NC(c1ccccc1)c1ccccc1 | 15.8 µM (active)
COc1cccc(NC(=O)N2CCCC2C(=O)NC2CCCCC2)c1 (stereo not drawn) | inactive
Cn1nccc1C(=O)NC1CCCc2c1cnn2-c1ccccc1F (stereo not drawn) | inactive
CN(c1ccccc1)S(=O)(=O)c1ccc(Cl)c(C(=O)OCC(N)=O)c1 | inactive
COc1ccc(C(=O)c2c(C)oc3cc([N+](=O)[O-])c(O)c([N+](=O)[O-])c23)cc1 | inactive
COc1cc(C2C(C(=O)c3ccco3)=C(O)C(=O)N2c2cc(C)on2)ccc1OCc1ccccc1 (stereo not drawn) | inactive
COc1cccc(N2C(=O)NC(=O)/C(=C\c3ccc([N+](=O)[O-])s3)C2=O)c1 | 8.91 µM (active)
CCOC(=O)C1Cn2c(nc3c(c2=O)C(C)(CC)Cc2ccccc2-3)S1 (stereo not drawn) | inactive
Cc1ccccc1-c1nnc(SCC(=O)NCc2ccc3c(c2)OCO3)n1C | inactive
COc1ccc(-n2ccn(CC(=O)Nc3ccc(C)c(C)c3)c(=O)c2=O)cc1OC | inactive
O=C1Oc2ccccc2C(=O)/C1=C/c1ccccc1O | 2 µM (active)
Cc1ccc2c(c1)N(C(=O)CCC(=O)NCc1ccccc1F)CC(C)O2 (stereo not drawn) | inactive
CN1C(=O)CC(N2CCN(c3ccccn3)CC2)C1=O (stereo not drawn) | inactive
O=C(CSc1ccc(-c2ccccn2)nn1)Nc1ccccc1 | inactive
Cn1c(=O)[nH]c(=O)c2c1nc(NCCc1ccccc1)n2Cc1ccc(F)cc1 | inactive
COc1cc(C2C3C(=O)N(c4ccccc4)C(=O)C3ON2c2ccccc2)ccc1O (stereo not drawn) | inactive

SMILES | Potency
O=C(O)CCCn1c(=O)c2cccn2c2ccc(F)cc21 | inactive
Cc1ccc(NC(=O)CSc2nc3c([nH]c4ccccc43)c(=O)n2-c2ccccc2)c(C)c1 | inactive
Cc1ccc(C(=O)Oc2ccc(C(=S)N3CCOCC3)cc2)cc1 | inactive
CC(C)(C)c1ccc(C(=O)N2CCC(c3nc(-c4ccc(S(=O)(=O)N5CCCC5)cc4)no3)CC2)cc1 | inactive
O=C(O)CCC(=O)N(Cc1cccs1)Cc1cccs1 | inactive
CCCCC12CN3CC(C)(CN(C1)C3c1ccc(O)c(OC)c1)C2=O (stereo not drawn) | inactive
Cn1c(SCc2c(F)cccc2Cl)nnc1-c1cnccn1 | inactive
CCc1ccc2oc(-c3ccc(NC(=O)c4cc5ccccc5o4)cc3)nc2c1 | inactive
CCOC(=O)c1ccccc1NC(=S)N1CCC(C(N)=O)CC1 | inactive
CCCCCCn1nnc2sc(-c3ccccc3)cc2c1=O | inactive
COc1ccc(-c2noc(-c3ccc(N4CCN(c5ccccc5)CC4)c([N+](=O)[O-])c3)n2)cc1OC | inactive
CC(=O)NCC(O)c1ccc([N+](=O)[O-])cc1 (stereo not drawn) | inactive
COc1ccc(CN2C(=O)C(C)S/C2=N/N=C/c2ccco2)cc1 (stereo not drawn) | inactive
Cc1ccccc1OCc1nc2c3cnn(-c4ccccc4F)c3ncn2n1 | inactive
O=C(CC1OC(=O)c2ccccc21)NC1CCCCC1 (stereo not drawn) | inactive
Cc1cccc(NC(=O)Cn2c(=O)n(CCC(C)C)c(=O)c3cccnc32)c1 | inactive
C=CCn1c(=S)[nH]c2scc(-c3ccco3)c2c1=O | 8.91 µM (active)
Cc1ccc(N(C)C(=O)C2CCN(S(=O)(=O)c3ccc4c(c3)CCCN4C(=O)C3CCC3)CC2)cc1 | inactive
O=C(NCc1ccco1)C1CCCN(S(=O)(=O)c2cccc3nonc23)C1 (stereo not drawn) | 22.4 µM (active)
CCN(CC)C(=O)CSc1nc2cc3c(cc2c(=O)n1CCCC(=O)NCc1ccc2c(c1)OCO2)OCO3 | inactive
CC(=O)c1cccc(NC(=O)c2nc(-c3ccccc3)n(-c3cccc(C)c3)n2)c1 | inactive
Cc1nc2ccccn2c(=O)c1NC(=O)c1cccs1 | inactive
CCc1ccccc1NC(=O)N1CCC2(CC1)Oc1ccccc1C(=O)N2Cc1ccccc1F | inactive
